Records with an inconclusive call do not appear. Active and inactive are the calls of the source. How the source made its calls, unless noted: active means hit-call score of the fitted dose curve at least 0.9, where 1 is the maximum; inactive means score below 0.9.
How the values were obtained:
[1] = read-out: Monokine induced gamma interferon (MIG), CXCL9 (gene 4283); assay: BSK_SAg_MIG: BioMAP Diversity Plus: SAg Assay for Monokine induced gamma interferon (MIG) Biomarker Activity (AID 2283092); settings: primary human HUVEC with PBMC; actives raise or lower the signal
In short: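 Endothelial cells and PBMC were co-cultured, exposed to test chemicals, and sampled 24 h later. MIG was measured by ELISA, and responses were fitted in both directions relative to DMSO.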

[2] = BSK_SAg_PBMCCytotoxicity: PBMC Cytotoxicity Assessment in the BioMAP Diversity Plus: SAg Assay (AID 2283093); settings: primary human HUVEC with PBMC;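 further: PBMC viability measured as Alamar Blue reduction fluorescence at 546/580 nm; fitted both ways against DMSO so a hit may be loss or gain of signal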;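 on AC50: PBMC superantigen activated with SEB plus TSST-1 one hour after compound addition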
In short: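 Human umbilical vein endothelial cells co-cultured with PBMC; PBMC (75,000/well) pre-treated with compound 1 h, then activated with SEB and TSST-1 (20 ng/mL final each) for 90 h. Alamar Blue added 6 h, fluorescence 546/580 nm; bidirectional fit versus DMSO.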

[3] = read-out: Interleukin-8 (IL8), CXCL8 (gene 3576); assay: BSK_SAg_IL8: BioMAP Diversity Plus: SAg Assay for Interleukin-8 (IL8) Biomarker Activity (AID 2283094); settings: primary human HUVEC with PBMC; actives raise or lower the signal
In short: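 Human umbilical vein endothelial cells co-cultured with PBMC, stimulated with superantigen; IL-8 measured by ELISA 24 h after chemical dosing. Bidirectional fitting versus DMSO; SRB staining in parallel cultures tracks cytotoxicity.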

[4] = BSK_SAg_Proliferation: Cell Proliferation Assessment in the BioMAP Diversity Plus: SAg Assay (AID 2283095); settings: primary human HUVEC with PBMC
In short: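 Human umbilical vein endothelial cells co-cultured with PBMC; sulforhodamine B total-protein staining (0.1% SRB after 10% TCA fixation, absorbance 560 nm) at 96 h in sub-confluent culture. Fitted bidirectionally against DMSO.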

[5] = BSK_SAg_SRB: Viability Assessment in the BioMAP Diversity Plus: SAg Assay (AID 2283096); settings: primary human HUVEC with PBMC;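 further: cells read one day after compound addition; hits may be either gain or loss of signal compared with DMSO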
In short: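 Endothelial/PBMC primary human co-culture; compound 24 h; fix 10% TCA, stain 0.1% SRB, A560; protein content as cytotoxicity proxy; bidirectional curve fit, DMSO = baseline.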

[6] = molecular target: human CYP19A1, CYP19A1 (gene 1588) (UniProt P11511); assay: NVS_ADME_hCYP19A1: NovaScreen (NVS) CYP450-related Enzyme Activity (ADME) Assay for human CYP19A1 (AID 2283098; active means hit-call score of the fitted dose curve at least 0.9, where 1 is the maximum)
human CYP19A1, CYP19A1 (gene 1588), sequence (P11511 whole entry, looked up): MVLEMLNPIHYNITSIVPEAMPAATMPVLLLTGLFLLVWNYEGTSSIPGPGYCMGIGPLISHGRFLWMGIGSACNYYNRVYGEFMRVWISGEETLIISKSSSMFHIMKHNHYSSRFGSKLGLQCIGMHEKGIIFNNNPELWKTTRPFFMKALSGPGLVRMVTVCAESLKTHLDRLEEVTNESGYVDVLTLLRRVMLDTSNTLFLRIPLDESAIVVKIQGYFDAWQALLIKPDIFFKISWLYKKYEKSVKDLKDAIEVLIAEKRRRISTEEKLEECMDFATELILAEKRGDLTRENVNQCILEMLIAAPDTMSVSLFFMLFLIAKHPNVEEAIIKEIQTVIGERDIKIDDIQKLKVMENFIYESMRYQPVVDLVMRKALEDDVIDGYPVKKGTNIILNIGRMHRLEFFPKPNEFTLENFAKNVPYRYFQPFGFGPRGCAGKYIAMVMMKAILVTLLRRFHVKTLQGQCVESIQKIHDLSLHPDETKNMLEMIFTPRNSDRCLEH
In short: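 Cell-free enzyme assay with recombinant protein and a specific fluorogenic substrate, read by fluorescence intensity 0.5 h after dosing. Primary screen ran in duplicate at 10 uM; actives were retested in concentration series. Loss of signal versus acetonitrile baseline.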

[7] = molecular target: human CYP2B6, CYP2B6 (gene 1555) (UniProt P20813); assay: NVS_ADME_hCYP2B6: NovaScreen (NVS) CYP450-related Enzyme Activity (ADME) Assay for human CYP2B6 (AID 2283101; active means hit-call score of the fitted dose curve at least 0.9, where 1 is the maximum)
human CYP2B6, CYP2B6 (gene 1555), sequence (P20813 whole entry, looked up): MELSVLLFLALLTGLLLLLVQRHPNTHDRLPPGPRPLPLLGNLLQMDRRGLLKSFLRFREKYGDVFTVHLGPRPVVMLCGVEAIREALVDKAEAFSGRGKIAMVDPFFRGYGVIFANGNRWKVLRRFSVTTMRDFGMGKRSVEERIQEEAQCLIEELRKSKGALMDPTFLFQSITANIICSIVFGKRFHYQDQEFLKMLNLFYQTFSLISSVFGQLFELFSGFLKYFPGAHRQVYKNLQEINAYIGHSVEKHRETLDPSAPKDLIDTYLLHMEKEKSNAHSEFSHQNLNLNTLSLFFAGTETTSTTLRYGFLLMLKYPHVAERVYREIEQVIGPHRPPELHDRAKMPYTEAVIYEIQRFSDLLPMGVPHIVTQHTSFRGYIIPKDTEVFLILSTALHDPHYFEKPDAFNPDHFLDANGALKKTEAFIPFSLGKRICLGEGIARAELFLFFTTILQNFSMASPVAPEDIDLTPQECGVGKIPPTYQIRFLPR
In short: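 Cell-free recombinant enzyme assay with a fluorogenic substrate; fluorescence intensity read 1 hour after dosing. Loss of signal relative to acetonitrile negative control indicates inhibition. Primary screen run in duplicate at 10 uM, actives then tested in concentration series.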

[8] = molecular target: human CYP1A1, CYP1A1 (gene 1543) (UniProt P04798); assay: NVS_ADME_hCYP1A1: NovaScreen (NVS) CYP450-related Enzyme Activity (ADME) Assay for human CYP1A1 (AID 2283100; active means hit-call score of the fitted dose curve at least 0.9, where 1 is the maximum)
human CYP1A1, CYP1A1 (gene 1543), sequence (P04798 whole entry, looked up): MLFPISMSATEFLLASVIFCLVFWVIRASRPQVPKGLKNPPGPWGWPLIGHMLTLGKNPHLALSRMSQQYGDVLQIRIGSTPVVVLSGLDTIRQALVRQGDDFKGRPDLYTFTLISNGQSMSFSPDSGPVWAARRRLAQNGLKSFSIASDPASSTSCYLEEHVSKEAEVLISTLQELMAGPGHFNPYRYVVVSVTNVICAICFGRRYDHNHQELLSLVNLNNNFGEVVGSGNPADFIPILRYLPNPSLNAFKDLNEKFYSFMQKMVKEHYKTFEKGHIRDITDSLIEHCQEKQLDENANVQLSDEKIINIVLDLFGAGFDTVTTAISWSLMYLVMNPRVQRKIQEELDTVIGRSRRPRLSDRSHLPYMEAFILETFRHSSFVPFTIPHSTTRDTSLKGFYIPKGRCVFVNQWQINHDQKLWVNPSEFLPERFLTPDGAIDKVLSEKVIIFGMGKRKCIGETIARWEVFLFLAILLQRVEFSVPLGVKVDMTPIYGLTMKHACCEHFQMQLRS
In short: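 Recombinant hCYP1A1 + fluorogenic substrate, cell-free; 1 h; fluorescence read. Single-point 10 uM (duplicate) → concentration series, max 20 uM. Acetonitrile negative control.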

[9] = molecular target: human CYP1A2, CYP1A2 (gene 1544) (UniProt P05177); assay: NVS_ADME_hCYP1A2: NovaScreen (NVS) CYP450-related Enzyme Activity (ADME) Assay for human CYP1A2 (AID 2283102; active means hit-call score of the fitted dose curve at least 0.9, where 1 is the maximum)
human CYP1A2, CYP1A2 (gene 1544), sequence (P05177 whole entry, looked up): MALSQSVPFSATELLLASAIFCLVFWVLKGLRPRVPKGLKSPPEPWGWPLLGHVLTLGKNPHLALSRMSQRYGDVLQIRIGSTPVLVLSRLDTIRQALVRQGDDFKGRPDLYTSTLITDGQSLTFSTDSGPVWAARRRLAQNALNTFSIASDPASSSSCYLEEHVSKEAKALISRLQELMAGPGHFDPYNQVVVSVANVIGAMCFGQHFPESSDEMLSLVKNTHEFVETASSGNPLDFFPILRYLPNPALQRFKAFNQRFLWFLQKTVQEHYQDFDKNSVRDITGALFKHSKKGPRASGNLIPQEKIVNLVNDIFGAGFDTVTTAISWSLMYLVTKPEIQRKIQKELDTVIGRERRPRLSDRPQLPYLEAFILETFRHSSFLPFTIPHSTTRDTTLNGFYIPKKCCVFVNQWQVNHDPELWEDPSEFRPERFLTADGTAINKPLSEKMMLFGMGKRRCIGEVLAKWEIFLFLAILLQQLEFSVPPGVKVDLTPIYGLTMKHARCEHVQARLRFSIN
In short: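 rec. hCYP1A2 (insect cells), cell-free; fluorogenic substrate; 0.5 h; FI read. Baseline = acetonitrile; signal loss = inhibition. 10 uM duplicate primary → conc. series for actives.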

Measured: AC50

O=C(NS(=O)(=O)/C=C/c1cccs1)c1ccc(F)cc1Br
inactive: [1] | [2] | [3] | [5]
active: [4] 3.54 µM

CC(C)COC(=O)CCCCC(=O)OCC(C)C
inactive: [1] | [2] | [3] | [4] | [5]

C#CC(O)C(CC)CCCC (configuration not stated)
inactive: [1] | [2] | [3] | [4] | [5]

O=C1O[C@H]([C@H](O)CO)C(O)=C1O
inactive: [1] | [2] | [3] | [5]
active: [4] 12 µM

CS(=O)(=O)c1ccc([C@@H](C[C@H]2CCC(=O)C2)C(=O)Nc2cnccn2)cc1Cl
inactive: [1] | [2] | [3] | [4] | [5]

Cc1c(C)c2c(c(C)c1O)CCC(C)(COc1ccc(CC3SC(=O)NC3=O)cc1)O2 (configuration not stated)
active: [1] 31.6 µM | [2] 20 µM | [3] 32.8 µM | [4] 14.1 µM | [5] 23.7 µM

CCc1cc(C2=C(C(=O)O)N(c3ccccc3C(F)(F)F)S(=O)(=O)c3ccccc32)cc2c1OCO2
inactive: [1] | [2] | [3] | [5]
active: [4] 15.3 µM

O=C(O)c1[nH]n(-c2ccc(S(=O)(=O)O)cc2)c(=O)c1N=Nc1ccc(S(=O)(=O)O)cc1
inactive: [1] | [2] | [3] | [4] | [5]

Nc1nc(=S)c2[nH]cnc2[nH]1
inactive: [1] | [2] | [3] | [5]
active: [4] 13.5 µM

C/C=C/c1ccc(OC)cc1
inactive: [1] | [2] | [3] | [4] | [5]

Cc1occc(=O)c1O
inactive: [1] | [2] | [3] | [4] | [5]

O=Cc1ccccc1C=O
inactive: [1] | [2] | [3] | [4] | [5]

CC(C)OC(=O)C(C)(C)Oc1ccc(C(=O)c2ccc(Cl)cc2)cc1
active: [3] 29.1 µM | [4] 29.5 µM | [5] 28.9 µM
inactive: [1] | [2]

Cn1cnc2c1c(=O)[nH]c(=O)n2C
inactive: [1] | [2] | [3] | [4] | [5]

CN(C)CCCN(C)CCCN(C)C
inactive: [1] | [2] | [3] | [4] | [5]

CCCCc1nc2cccnc2n1Cc1ccc(-c2ccccc2-c2nnn[nH]2)cc1
inactive: [1] | [2] | [3] | [4] | [5]

O=C1c2c(O)cccc2Cc2cccc(O)c21
inactive: [1] | [2] | [3] | [4] | [5]

CC(C)(C)c1ccccc1
inactive: [1] | [2] | [3] | [4] | [5]

O=C(O)CC(O)(CC(=O)O)C(=O)O
inactive: [1] | [2] | [3] | [4] | [5]

OCC(CO)n1cnc(-c2ccc(F)cc2)c1-c1ccnc(Oc2ccccc2)n1
active: [2] 2.47 µM | [3] 0.24 µM | [4] 18.1 µM
inactive: [1] | [5]

CCCCCCCCCCCCCCCCO
inactive: [1] | [2] | [3] | [4] | [5]

CO[C@@H]1COCC[C@@H]1N[C@@H]1CC[C@@](C(=O)N2CCc3ncc(C(F)(F)F)cc3C2)(C(C)C)C1
inactive: [1] | [2] | [3] | [4] | [5]

CC(C)c1cccc(C(C)C)c1
inactive: [1] | [2] | [3] | [4] | [5]

COC(=O)CCC(=O)OC
inactive: [1] | [2] | [3] | [4] | [5]

O=C(Oc1ccccc1)c1cccc(C(=O)Oc2ccccc2)c1
inactive: [1] | [2] | [3] | [5]
active: [4] 24.2 µM

Cc1cn([C@H]2C=C[C@@H](CO)O2)c(=O)[nH]c1=O
inactive: [1] | [2] | [3] | [4] | [5]

CC(C)NCC(O)c1ccc(O)c(O)c1 (configuration not stated)
inactive: [1] | [3] | [5]
active: [2] 13.5 µM | [4] 24.5 µM

O=C(O)c1cccnc1
inactive: [1] | [2] | [3] | [4] | [5]

CCCCCCCCCCCCCCOS(=O)(=O)O
inactive: [1] | [3] | [4] | [5]
active: [2] 34.2 µM

O=[Si]=O
inactive: [1] | [2] | [3] | [4] | [5]

CCCCCCC(CCCCCCCCCCC(=O)OCC(COC(C)=O)OC(C)=O)OC(C)=O (configuration not stated)
inactive: [1] | [2] | [3] | [4] | [5]

O=NO
inactive: [1] | [2] | [3] | [4] | [5]

CCCCC(CC)CO (configuration not stated)
inactive: [1] | [2] | [3] | [4] | [5]

Cc1ccc(C(C)(C)C)c(O)c1
inactive: [1] | [2] | [3] | [4] | [5]

CC(=O)CC(c1ccccc1)c1c(O)c2ccccc2oc1=O (configuration not stated)
inactive: [1] | [2] | [3] | [4] | [5]

Oc1ccc(O)cc1
active: [2] 12.8 µM | [4] 7.06 µM
inactive: [1] | [3] | [5]

COc1ccc(OC(F)(F)F)cc1CN[C@H]1CCCN[C@H]1c1ccccc1
active: [2] 26.6 µM | [3] 12.4 µM | [4] 32.6 µM | [5] 31.1 µM
inactive: [1]

CN(C)C(=O)NC1(c2ccccc2)CCN(CC[C@@]2(c3ccc(F)c(F)c3)CN(C(=O)c3ccccc3)CCO2)CC1
active: [4] 26.1 µM
inactive: [1] | [2] | [3] | [5]

CCCCC(CC)COC(=O)CCCCCCCC(=O)OCC(CC)CCCC (configuration not stated)
inactive: [1] | [2] | [3] | [4] | [5]

O=C1NC(=O)C(c2ccccc2)(c2ccccc2)N1
inactive: [1] | [2] | [3] | [4] | [5]

CC(=O)O
inactive: [1] | [2] | [3] | [4] | [5]

C=CCCCCCCCCCCCC
inactive: [1] | [2] | [3] | [4] | [5]

COC(=O)CCCC(=O)OC
inactive: [1] | [2] | [3] | [4] | [5]

N[C@@H](Cc1c[nH]c2ccccc12)C(=O)O
inactive: [1] | [2] | [3] | [4] | [5]

OCC(O)CO
inactive: [1] | [2] | [3] | [4] | [5]

NCCOCCOCCN
inactive: [1] | [2] | [3] | [4] | [5]

CCCCCCCCCC[N+](C)(C)[O-]
inactive: [1] | [2] | [3] | [4] | [5]

CC(=O)S[C@H](C(=O)N[C@H]1Cc2ccccc2[C@H]2CCC[C@@H](C(=O)O)N2C1=O)C(C)C
active: [4] 7.81 µM
inactive: [1] | [2] | [3] | [5]

NC=O
inactive: [1] | [2] | [3] | [4] | [5]

CCCCOC(=O)CCCCC(=O)OCCCC
inactive: [1] | [2] | [3] | [4] | [5]

c1ccc2occc2c1
inactive: [1] | [2] | [3] | [4] | [5]

CC1=C(C)S(=O)(=O)CCS1(=O)=O
inactive: [1] | [2] | [3] | [4] | [5]

CCCCC(CC)COP(=O)(OCC(CC)CCCC)OCC(CC)CCCC (configuration not stated)
inactive: [1] | [3]
active: [2] 0.197 µM | [4] 5.3 µM | [5] 5.38 µM

CC(C)c1cccc(C(C)C)c1NC(=O)NS(=O)(=O)c1cc(C(C)(C)O)co1
inactive: [1] | [2] | [3] | [4] | [5]

CCCCCCCC(=O)OC
inactive: [1] | [2] | [3] | [4] | [5]

NC(=Nc1ccccc1)Nc1ccccc1
inactive: [1] | [2] | [3] | [4] | [5]

CCCC(=O)O
inactive: [1] | [2] | [3] | [5]
active: [4] 33.7 µM

O=C1CCCCC1
inactive: [1] | [2] | [3] | [4] | [5]

Oc1ccccc1O
active: [4] 24.5 µM | [5] 8.32 µM
inactive: [1] | [2] | [3]

CC(N)=O
not listed: [7] | [8] | [9]
inactive: all other assays above

CCN(CC)CCOc1ccc(C(=C(Cl)c2ccccc2)c2ccccc2)cc1
active: [1] 13.8 µM | [2] 6.29 µM | [3] 7.87 µM | [4] 3.54 µM | [5] 11.1 µM | [7] 11.3 µM

COC(=O)[C@H]1[C@H]2C[C@@H]3c4[nH]c5cc(OC)ccc5c4CCN3C[C@H]2C[C@@H](OC(=O)c2cc(OC)c(OC)c(OC)c2)[C@@H]1OC
active: [1] 24.5 µM | [2] 23.9 µM | [5] 25.9 µM
inactive: [8]

Cc1cc(Cc2ccc(N)c(C)c2)ccc1N
not listed: [6] | [7] | [8]
inactive: all other assays above

CN(C)CCCN1c2ccccc2Sc2ccc(Cl)cc21
inactive: [8]
active: [2] 16.4 µM | [5] 28.3 µM

CCC(C)N(C)C(=O)c1cc2ccccc2c(-c2ccccc2Cl)n1 (configuration not stated)
not listed: [6] | [7] | [9]
inactive: all other assays above

CCOCCOCCO
inactive: [1] | [2] | [3] | [4] | [5]

O=C(N[C@@H](c1ccccc1)[C@@H]1CCCCN1)c1cccc(C(F)(F)F)c1Cl
active: [2] 20 µM | [3] 14.3 µM | [4] 14.4 µM | [5] 26.5 µM
inactive: [1] | [6]

Reference: PubChem BioAssay (EPA / NIEHS)
